Consider seven molecules from PubChem BioAssay.

Calls of active or inactive are those of the source. Unless noted, no rule for the calls is given here.

Experiment [1] can be described thus: HepG2 liver cancer cell viability effects, profiling panel, resazurin fluorescence, 24 h, PK04 Diversity Set (AID 1172). The note with it: higher = more signal. For orientation: The colour change of resazurin is a common sign of viable cells or microbes.
A short description of experiment [2]: basal S. cerevisiae growth modulation, no modifier, primary screen, OD600, strain BY4716, 24 h, basal condition (AID 1173). The note with it: OD600, 24 h, higher = more signal, called active from +8 up or from −8 down.
Experiment [3] in a line: MM1S myeloma cell viability, profiling panel, resazurin fluorescence, basal, 24 h, PK04 Diversity Set (AID 1174). The note with it: higher = more signal, called active from +8 up or from −8 down.
Experiment [4] addresses Dihydroorotate dehydrogenase (quinone), mitochondrial (Plasmodium falciparum (isolate 3D7)) (UniProt Q08210). Nature of the experiment: PfDHODH enzyme inhibitors, primary screen, biochemical, C-terminal His tag, absorbance 600 nm (AID 1175).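 Also: recombinant parasite enzyme with a five histidine tag at its C terminus.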 The note with it: DCIP absorbance 600 nm, higher = more signal, called active from +8 up or from −8 down.
The nature of experiment [5]: P. aeruginosa biofilm formation inhibitors, primary screen, strain PAO1, LB-PBS medium, absorbance 600 nm (AID 1176). The note with it: P. aeruginosa PAO1 growth/biofilm, A600, 12 h; higher = more signal.
Experiment [6] can be described thus: S. cerevisiae RM11-1a growth modifiers, primary screen, strain RM11-1a, OD600, basal, 24 h (AID 1177).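 Also: cultures grown under basal conditions with no added stressor.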 The note with it: OD600, 24 h, higher = more signal, called active from +8 up or from −8 down.
Experiment [7] can be described thus: E. coli acrAB mutant growth effects, primary screen, E. coli filamentation inducers, strain DRC39, OD650, 24 h (AID 1178).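 Also: growth measured as culture turbidity by optical density at 650 nm.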 The note with it: higher = more signal, called active from +8 up or from −8 down.
A short description of experiment [8]: E. coli acrAB mutant growth effects, primary screen, E. coli filamentation inducers, strain DRC39, OD650, 48 h (AID 1179).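 Also: screen aims at cell division blockers that make cells filament.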 The note with it: E. coli DRC39 delta-acrAB growth, higher = more signal, called active from +8 up or from −8 down.
A short description of experiment [9]: RPMI8226 myeloma cell viability, profiling panel, resazurin fluorescence, basal, 24 h, PK04 Diversity Set (AID 1180).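 Also: RPMI8826 multiple myeloma cell line at 5000 cells per well.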 The note with it: higher = more signal.
The target in experiment [10] is E3 ubiquitin-protein ligase XIAP (Homo sapiens) (UniProt P98170). The experiment can be described thus: XIAP binders, primary screen, biophysical, small-molecule microarray, fluorescence 635 nm (AID 1181).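 Also: score merges 667 nm emission and signal to noise over triplicate slides.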 The note with it: small-molecule microarray binding, higher = more signal.
E3 ubiquitin-protein ligase XIAP (Homo sapiens), sequence (P98170 whole entry, looked up): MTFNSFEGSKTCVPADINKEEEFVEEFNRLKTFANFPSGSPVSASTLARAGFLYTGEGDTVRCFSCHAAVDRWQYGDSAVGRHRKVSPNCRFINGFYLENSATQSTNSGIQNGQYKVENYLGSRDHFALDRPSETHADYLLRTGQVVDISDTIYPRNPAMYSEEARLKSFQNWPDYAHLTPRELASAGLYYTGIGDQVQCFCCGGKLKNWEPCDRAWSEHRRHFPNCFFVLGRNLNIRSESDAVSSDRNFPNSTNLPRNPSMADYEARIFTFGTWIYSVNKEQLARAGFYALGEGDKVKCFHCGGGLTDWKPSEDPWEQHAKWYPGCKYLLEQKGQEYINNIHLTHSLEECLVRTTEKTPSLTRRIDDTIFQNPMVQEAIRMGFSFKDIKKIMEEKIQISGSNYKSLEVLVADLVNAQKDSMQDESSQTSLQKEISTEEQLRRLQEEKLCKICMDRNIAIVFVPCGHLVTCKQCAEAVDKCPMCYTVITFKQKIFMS
Experiment [11] has as its system XIP peptide (Xip251-270) binding. The experiment can be described thus: small-molecule binders of XIP peptide, primary screen, biochemical, small-molecule microarray, fluorescence 635/667 nm, 0.1 µg/mL protein (AID 1182). The note with it: fluorescent protein binding, 635 nm, higher = more signal, called active from +8 up or from −8 down.
In the next experiment the test system is XIP peptide (Xip251-270). Nature of the experiment: small-molecule binders of XIP peptide, primary screen, biochemical, small-molecule microarray, fluorescence 635/667 nm, 0.5 µg/mL protein (AID 1183). The note with it: small-molecule microarray binding, fluorescence 635 nm; higher = more signal.
Experiment [12] in a line: Plasmodium falciparum growth inhibition, primary screen, strain 3D7, DAPI fluorescence, 100 nL (AID 1184).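 Also: parasites grown inside human red blood cells in medium with human serum.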 The note with it: P. falciparum 3D7 growth, 3 d, higher = more signal.
The target of experiment [13] is Homeobox protein Hox-A13 (Mus musculus) (UniProt Q62424). Nature of the experiment: inhibitors of HoxA13-DNA binding, primary screen, biochemical, fluorescence polarization, labeled oligonucleotide (AID 1185). The note with it: 15 min, higher = more signal, called active from +8 up or from −8 down. (In general: Polarisation of emitted light reports the rotation of a fluorescent probe.)
Homeobox protein Hox-A13 (Mus musculus), sequence (Q62424 whole entry, looked up): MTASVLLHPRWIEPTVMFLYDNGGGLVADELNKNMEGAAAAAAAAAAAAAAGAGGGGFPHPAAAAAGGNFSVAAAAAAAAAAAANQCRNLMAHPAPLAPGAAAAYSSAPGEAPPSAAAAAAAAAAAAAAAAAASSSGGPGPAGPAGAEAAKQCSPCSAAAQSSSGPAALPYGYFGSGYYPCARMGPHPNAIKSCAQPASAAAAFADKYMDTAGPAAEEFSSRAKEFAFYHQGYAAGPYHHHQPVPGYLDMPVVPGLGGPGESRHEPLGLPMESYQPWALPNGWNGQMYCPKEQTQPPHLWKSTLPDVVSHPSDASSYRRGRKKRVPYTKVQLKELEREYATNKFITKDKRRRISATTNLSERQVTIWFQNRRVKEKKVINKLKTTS

Experiment [14] can be described thus: inhibitors of hydroxyurea-induced Chk1 phosphorylation, primary screen, imaging, HeLa, phospho-Chk1 antibody, percent positive cells (AID 1186). The note with it: hydroxyurea-induced phospho-Chk1 immunofluorescence imaging, higher = more signal.
Experiment [15] in a line: inhibitors of hydroxyurea-induced Chk1 phosphorylation, primary screen, imaging, HeLa, phospho-Chk1 nuclear intensity (AID 1187). The note with it: hydroxyurea-induced phospho-Chk1 immunofluorescence imaging, higher = more signal.

Dihydroorotate dehydrogenase (quinone), mitochondrial (Plasmodium falciparum (isolate 3D7)), sequence (Q08210 whole entry, looked up): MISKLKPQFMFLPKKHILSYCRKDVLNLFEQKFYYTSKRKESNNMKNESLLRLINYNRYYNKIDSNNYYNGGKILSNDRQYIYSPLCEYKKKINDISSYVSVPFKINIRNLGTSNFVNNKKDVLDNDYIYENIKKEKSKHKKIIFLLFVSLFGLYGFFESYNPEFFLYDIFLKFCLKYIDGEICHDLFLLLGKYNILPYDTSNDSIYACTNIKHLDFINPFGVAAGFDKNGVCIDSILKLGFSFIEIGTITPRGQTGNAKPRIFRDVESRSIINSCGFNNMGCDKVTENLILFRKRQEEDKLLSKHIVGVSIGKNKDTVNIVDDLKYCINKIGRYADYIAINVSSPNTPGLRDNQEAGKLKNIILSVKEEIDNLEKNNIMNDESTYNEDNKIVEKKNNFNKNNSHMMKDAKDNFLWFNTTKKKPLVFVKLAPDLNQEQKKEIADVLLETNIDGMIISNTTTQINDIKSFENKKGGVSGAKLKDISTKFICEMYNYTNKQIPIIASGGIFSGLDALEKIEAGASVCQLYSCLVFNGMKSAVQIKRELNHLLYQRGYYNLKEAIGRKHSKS

Consider `C=CCOC(=O)[C@@H]1[C@H]2C(=O)O[C@H](c3ccccc3)[C@H](c3ccccc3)N2[C@H](c2ccc(OCCOC(=O)[C@H]3C[C@H]4C(=O)N[C@@H](CCCCN(C)C)C(=O)N4[C@H]3c3ccc(O)cc3)cc2)[C@@]12C(=O)Nc1ccc(I)cc12`, for which the z-score was -0.148 in experiment [1]; -0.679 (inactive) in [2]; -0.467 (inactive) in experiment [3]; 1.34 (inactive) in experiment [5]; 1.6 (inactive) in [6]; -0.466 (inactive) in experiment [7]. Further, the z-score in experiment [8] is 0.236 (inactive); in [9], -0.431; in experiment [12], -1.92; in experiment [13], 5.3 (inactive); in experiment [14], 0.289 (inactive); in experiment [15] it was 0.419 (inactive). The composite z-score was -2.47 (inactive) in experiment [4], -0.224 in experiment [10], 0.94 (inactive) in experiment [11] and 0.849 in the experiment with XIP peptide (Xip251-270).

In the case of `COC(=O)[C@@]1(Cc2ccc(F)cc2)[C@H]2c3cc(C(=O)N4CCCC4)n(Cc4cc(F)cc5c4OCOC5)c3C[C@H]2CN1C(=O)c1ccccc1`, the z-score in experiment [1] was -1.29; in experiment [2], 1.9 (inactive); in experiment [3], -0.931 (inactive); in experiment [5], -0.25 (inactive); in experiment [6] it was 1.31 (inactive); in experiment [7], 0.462 (inactive). The z-score in experiment [8] was -1.11 (inactive); in experiment [9], -2.88; in [12], -1.6; in experiment [13], -4.07 (inactive); in experiment [14], -0.142 (inactive); in experiment [15], -0.121 (inactive). The composite z-score in [4] was -0.224 (inactive); in [10] it was 0.334; in experiment [11], 0.602 (inactive); in the experiment on XIP peptide (Xip251-270), 0.53.

For `CCCCCC1=C2CNC(CC(C)C)(C(=O)OC)C=C2C(C)C1=O` (configuration not stated), the z-score in experiment [1] was -0.97; in [2] it was 0.153 (inactive); in experiment [3], -1.2 (inactive); in [5], 0.383 (inactive); in experiment [6] it was 0.915 (inactive); in experiment [7], 0.0841 (inactive). For the same molecule, the z-score was 0.501 (inactive) in [8]; -0.927 in experiment [9]; -0.282 in experiment [12]; -8.08 (active) in experiment [13]; 1.32 (inactive) in [14]; 0.856 (inactive) in experiment [15]. Moreover, the composite z-score in experiment [4] was -1.09 (inactive); in [10] it was 0.0907; in experiment [11], 0.814 (inactive); in the experiment on XIP peptide (Xip251-270), 0.176.

As for `CCOC(=O)C[C@H]1[C@H](OC(=O)Cc2ccc3c(c2)OCO3)[C@@H](NC(=O)c2ccc3ccccc3n2)c2cc(OCCCO)ccc2N1C(=O)Cc1ccc(OC)cc1`, the z-score in [1] was 1.14; in [2], -1.17 (inactive); in experiment [3] it was -0.175 (inactive); in experiment [5], 0.477 (inactive); in experiment [6], -0.925 (inactive); in experiment [7] it was 1.12 (inactive). The z-score in [8] was 1.6 (inactive); in experiment [9], 0.29; in experiment [12], -2.57; in experiment [13], -1.86 (inactive); in [14], -0.192 (inactive); in [15], 0.225 (inactive). The composite z-score in experiment [4] was -1.55 (inactive); in [10] it was -0.232; in experiment [11] it was 0.322 (inactive); in the experiment with XIP peptide (Xip251-270) it was 0.401.

With `CCCCC(=C=CC[C@H](O)c1ccc(CO)o1)CCO`, the z-score was -0.585 in experiment [1]; -0.976 (inactive) in experiment [2]; 0.0305 (inactive) in experiment [3]; 0.224 (inactive) in experiment [5]; 0.648 (inactive) in [6]; -0.312 (inactive) in experiment [7]. Moreover, the z-score in experiment [8] is -0.409 (inactive); in experiment [9], -0.34; in experiment [12], 1.13; in [13], -4.55 (inactive); in [14], 0.818 (inactive); in experiment [15], 0.392 (inactive). Also, the composite z-score was -0.776 (inactive) in [4], -0.0663 in experiment [10], 0.234 (inactive) in experiment [11] and 0.552 with XIP peptide (Xip251-270).

Consider `COC(=O)C(CC#Cc1ccc2c(c1)[C@]1(C(=O)N2)[C@H](c2ccc(OCCO)cc2)N2[C@H](c3ccccc3)[C@H](c3ccccc3)OC(=O)[C@H]2[C@@H]1C(=O)N1CCCCCCC1)C(=O)OC`, for which the z-score in [1] is -0.198; in experiment [2] it was 1.12 (inactive); in experiment [3] it was -0.223 (inactive); in experiment [5] it was 2.9 (inactive); in experiment [6], 1.3 (inactive); in experiment [7], -0.8 (inactive). Moreover, the z-score in [8] was 0.136 (inactive); in experiment [9] it was -1.02; in [12], -2.24; in experiment [13], -14.6 (active); in experiment [14], -0.224 (inactive); in experiment [15] it was -0.197 (inactive). Moreover, the composite z-score in experiment [4] was 0.365 (inactive); in experiment [10] it was 0.997; in experiment [11], 2.15 (inactive); in the experiment with XIP peptide (Xip251-270) it was 0.812.

Take `COc1ccc(CCNC(=O)[C@@H]2c3ccccc3C(=O)N(Cc3ccccc3OC)[C@H]2c2ccc(CO)cc2)cc1`: the z-score in experiment [1] was 0.851; in experiment [2], 0.528 (inactive); in experiment [3], -0.0684 (inactive); in experiment [5] it was 0.264 (inactive); in experiment [6], -0.341 (inactive); in experiment [7], 0.483 (inactive). The z-score is 0.258 (inactive) in [8]; -0.205 in experiment [9]; -0.996 in experiment [12]; -4.7 (inactive) in [13]; -0.0274 (inactive) in [14]; -0.213 (inactive) in experiment [15]. For the same molecule, the composite z-score in [4] was 1.14 (inactive); in experiment [10], -0.309; in [11], 0.675 (inactive); in the experiment on XIP peptide (Xip251-270), 0.393.
